In brackets after ≈: the same amount, converted by molar mass. Among all 1,100 compounds or so, about 170 (15%) were called active. No rule for the calls is given here. A selection follows.
Experiment: Mycobacterium tuberculosis H37Rv growth inhibition, confirmatory dose response, cytotoxicity (AID 1332);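 as to CC50: Vero cells exposed to compounds for 72 hours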;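 as to IC50: bacteria incubated 7 days before adding Alamar blue readout reagent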
Settings: M. tuberculosis H37Rv growth inhibition; CC50: measured here: Vero cell cytotoxicity; IC50: measured here: IC50 H37Rv replicates
In the case of `CN(C)C/C=C(\c1ccc(Br)cc1)c1cccnc1`, the IC50 is reported as over 20 µg/mL and the outcome is reported as “inactive”. With `CNCCc1ccccn1` the IC50 was over 20 µg/mL and the outcome was “inactive”. For `CC1(C)S[C@@H]2[C@H](NC(=O)[C@H](N)c3ccccc3)C(=O)N2[C@H]1C(=O)O`, the IC50 was over 20 µg/mL and the outcome was “inactive”. With `O=C(O)c1cccnc1` the IC50 was over 20 µg/mL and the outcome was “inactive”. With `CCCc1ncc(C[n+]2ccccc2C)c(N)n1` the IC50 was over 20 µg/mL and the outcome was “inactive”. For `CC(C)(Sc1cc(C(C)(C)C)c(O)c(C(C)(C)C)c1)Sc1cc(C(C)(C)C)c(O)c(C(C)(C)C)c1`, the IC50 was over 20 µg/mL and the outcome was “inactive”. For `O=S(=O)(O)c1cc(O)ccc1O`, the IC50 was over 20 µg/mL and the outcome was “inactive”. With `Nc1ccc(S(=O)(=O)c2ccc(N)cc2)cc1` the IC50 was 9.09 µg/mL (≈ 36.6 µM) and the outcome was “active”. In the case of `Cn1c(-c2ccc3c(c2)OCO3)cc(=O)c2ccccc21`, the IC50 is reported as over 20 µg/mL and the outcome is reported as “inactive”. In the case of `Cc1cccc(N(C)C(=S)Oc2ccc3ccccc3c2)c1`, the IC50 is reported as over 20 µg/mL and the outcome is reported as “inactive”. For `COC(=O)[C@@H]1[C@H]2C[C@H]3c4[nH]c5ccccc5c4CCN3C[C@@H]2CC[C@@H]1O`, the IC50 was over 20 µg/mL and the outcome was “inactive”. In the case of `COc1cc(NS(=O)(=O)c2ccc(N)cc2)nc(OC)n1`, the IC50 is reported as 12.6 µg/mL (≈ 40.7 µM) and the outcome is reported as “active”. With `CC(=O)N(CC(O)CN(C(C)=O)c1c(I)c(C(=O)NCC(O)CO)c(I)c(C(=O)NCC(O)CO)c1I)c1c(I)c(C(=O)NCC(O)CO)c(I)c(C(=O)NCC(O)CO)c1I` (centres undefined) the IC50 was over 20 µg/mL and the outcome was “inactive”. In the case of `CC(=O)N[C@@H](CC(=O)O)C(=O)O`, the IC50 is reported as over 20 µg/mL and the outcome is reported as “inactive”. For `CNCCCC1c2ccccc2C=Cc2ccccc21`, the CC50 was over 6 µg/mL, the IC50 was 17.4 µg/mL (≈ 66 µM) and the outcome was “active”. With `CCC(=O)OCC(=O)[C@@]1(OC(=O)CC)[C@@H](C)C[C@H]2[C@@H]3CCC4=CC(=O)C=C[C@]4(C)[C@@]3(Cl)[C@@H](O)C[C@@]21C` the IC50 was over 20 µg/mL and the outcome was “inactive”. In the case of `O=c1cc(-c2ccc(O)cc2)oc2c(C3O[C@H](CO)[C@@H](O)[C@H](O)[C@H]3O)c(O)cc(O)c12` (some centres undefined), the IC50 is reported as over 20 µg/mL and the outcome is reported as “inactive”. For `COc1cc(-c2ccc(N=Nc3ccc4c(S(=O)(=O)O)cc(S(=O)(=O)O)c(N)c4c3O)c(OC)c2)ccc1N=Nc1ccc2c(S(=O)(=O)O)cc(S(=O)(=O)O)c(N)c2c1O`, the IC50 was over 20 µg/mL and the outcome was “inactive”. For `CC(C)(C)NC[C@H](O)COc1cccc2c1CCCC2=O`, the IC50 was over 20 µg/mL and the outcome was “inactive”. With `CC1CS(=O)(=O)CCN1N=Cc1ccc([N+](=O)[O-])o1` (centres undefined) the IC50 was 2.74 µg/mL (≈ 9.55 µM) and the outcome was “active”. With `CC1(C)S[C@@H]2[C@H](NC(=O)[C@H](N)c3ccccc3)C(=O)N2[C@H]1C(=O)OC1OC(=O)c2ccccc21` (some centres undefined) the IC50 was over 20 µg/mL and the outcome was “inactive”. For `CCCC(=O)Nc1ccc(OCC(O)CNC(C)C)c(C(C)=O)c1` (centres undefined), the IC50 was over 20 µg/mL and the outcome was “inactive”. For `CC(=O)N=c1sc(S(N)(=O)=O)nn1C`, the IC50 was over 20 µg/mL and the outcome was “inactive”. In the case of `CN[C@H](CC(C)C)C(=O)N[C@H]1C(=O)N[C@@H](CC(N)=O)C(=O)N[C@H]2C(=O)N[C@H]3C(=O)N[C@H](C(=O)N[C@H](C(=O)O)c4cc(O)cc(O)c4-c4cc3ccc4O)[C@H](O)c3ccc(c(Cl)c3)Oc3cc2cc(c3O[C@@H]2OC(CO)[C@@H](O)[C@H](O)[C@H]2O[C@H]2C[C@](C)(N)[C@H](O)[C@H](C)O2)Oc2ccc(cc2Cl)[C@H]1O` (some centres undefined), the IC50 is reported as 1.06 µg/mL (≈ 0.732 µM) and the outcome is reported as “active”.
